Measured values as given in PubChem BioAssay AID596 (National Center for Advancing Translational Sciences (NCATS), 2007).
Several values for one entry are separate records, joined by “and”; a condition that tells them apart may be missing. Equal entries are not always repeated. Among all 71,000 compounds or so, about 1,400 (2%) were called active. A call without a number means that no potency is given here. Inconclusive results (about 3%) are left out. Calls come from the whole dose curve; as a rule, active = well fitted curve in the direction sought with a large enough effect; inconclusive = small, poorly fitted or top-dose-only effect; inactive = no such curve, though single readings can be large or run the other way. Only a selection was taken, and actives are over-represented in it overall. The source holds several records for some structures; these can differ, active in one and inactive in another.

Each molecule was assayed against Microtubule-associated protein tau (Homo sapiens) (UniProt P10636) (assay: qHTS Assay for Tau Filament Binding). Conditions: recombinant tau filaments, thioflavin S fluorescence, 15 h; series mostly up to 57.1 µM.
From the text: NIH Molecular Libraries Screening Centers Network [MLSCN]
NIH Chemical Genomics Center [NCGC]
Assay Provider: Jeffrey A. Kuret, Ohio State University
Tau monomers form filaments in vitro in the presence of anionic detergents or fatty acids. The dye Thioflavine S (ThS) binds to tau filaments and upon binding, increases in fluorescence several fold. Small molecules that displace ThS binding or prevent filament binding are identified by a reduction in ThS fluorescence. This assay used histidine-tagged, recombinant human tau protein containing the products of exons 2, 3, and 10 that was provided by Jeff Kuret, Ohio State University. To form filaments, 1 uM tau was incubated with 30 uM sodium octadecylsulfate (ODS) in reagent buffer (10 uM thioflavine S, 5 mM 1,4-dithioerythreitol (DTT), 100 mM sodium chloride, 10 mM HEPES pH 7.4) for 15 hrs at 37 C.
NCGC Assay Protocol Summary:
Assay Steps. Two uL/well of 2 uM tau in reagent buffer (10 uM thioflavine S, 5 mM DTT, 100 mM sodium chloride, 10 mM HEPES pH 7.4) was dispensed into solid black 1536-well plates. Twenty-three nL compound was transferred to the assay plate after which 2 uL/well of 60 uM ODS in reagent buffer was dispensed for a final assay volume of 4 uL /well. Following 15 hours of incubation at 37 C, fluorescence was detected by an Envision (Perkin Elmer) using 450/8 nm excitation and 510/23 nm emission.
Keywords: NIH Roadmap, MLSCN, MLI, MLSMR, qHTS, NCGC, Alzheimer's disease, Neurofibrillary lesions, tau, tubulin assembly, microtubule stability, cytoskeletal integrity, fibrillization, thioflavin dyes, Amyloidgenic
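Note: actives lower thioflavin S fluorescence by blocking filaments or displacing dye.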
Potency is the fitted concentration of half-maximal effect.

Microtubule-associated protein tau (Homo sapiens), sequence (P10636 whole entry, looked up): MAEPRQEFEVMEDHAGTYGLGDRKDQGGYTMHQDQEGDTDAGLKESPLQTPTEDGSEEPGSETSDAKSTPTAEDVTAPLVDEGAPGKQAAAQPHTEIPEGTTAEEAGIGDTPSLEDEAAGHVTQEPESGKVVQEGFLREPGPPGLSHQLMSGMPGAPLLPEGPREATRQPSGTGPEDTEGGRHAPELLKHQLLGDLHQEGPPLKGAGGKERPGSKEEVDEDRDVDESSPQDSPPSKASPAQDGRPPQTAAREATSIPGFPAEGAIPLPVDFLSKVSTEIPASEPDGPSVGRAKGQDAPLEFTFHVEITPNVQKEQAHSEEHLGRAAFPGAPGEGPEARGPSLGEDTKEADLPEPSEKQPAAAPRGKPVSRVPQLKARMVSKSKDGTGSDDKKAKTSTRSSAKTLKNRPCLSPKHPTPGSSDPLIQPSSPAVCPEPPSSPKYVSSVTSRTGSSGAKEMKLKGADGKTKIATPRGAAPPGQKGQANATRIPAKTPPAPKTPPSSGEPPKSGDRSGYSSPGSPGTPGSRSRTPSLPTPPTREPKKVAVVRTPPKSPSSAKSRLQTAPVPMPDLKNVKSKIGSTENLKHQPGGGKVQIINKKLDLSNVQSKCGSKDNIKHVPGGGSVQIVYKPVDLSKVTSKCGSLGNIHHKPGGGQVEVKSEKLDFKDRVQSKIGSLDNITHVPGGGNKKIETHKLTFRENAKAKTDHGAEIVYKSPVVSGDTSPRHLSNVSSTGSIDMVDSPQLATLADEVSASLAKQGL

SMILES	Potency	activity change, negative = inhibition
CN1CCN(C(=O)O[C@@H]2c3nccnc3C(=O)N2c2ccc(Cl)cn2)CC1	inactive	–
Fc1ccc(C(OCCN2CCN(C/C=C\c3ccccc3)CC2)c2ccc(F)cc2)cc1	12.6 µM (active)	–
CC(=O)c1c(O)c(C)c(O)c(Cc2c(O)c3c(c(C(=O)/C=C\c4ccccc4)c2O)OC(C)(C)C=C3)c1O	15.8 µM (active) and 25.1 µM (active)	–
N#CCCCl	inactive	–
O=C(Nc1cccc(F)c1)N1CC[C@@]2(CCCN(C(=O)Oc3ccccc3)C2)C1	inactive	–
CC(C)CC(C)Nc1ccc(Nc2ccccc2)cc1 (stereo not given)	15.8 µM (active)	–
CCCCC#N	inactive	–
CCNC[C@H](O)c1cccc(O)c1	inactive	–
CC[C@@](O)(C(=O)O)c1cc2n(c(=O)c1CO)Cc1cc3ccccc3nc1-2	–	6.4% [at 11.4 µM] (inactive)
C[C@]12CC[C@H](O)C[C@@H]1CC[C@H]1[C@H]2CC[C@]2(C)C(=O)CC[C@@H]12	inactive	–
c1ccc2c(c1)[I+]c1ccccc1-2	inactive and 39.8 µM (active)	–
CC(C)(Cc1c[nH]c2ccc(Cl)cc12)NCCOc1ccccc1OCC1CC1	inactive	–
Clc1cccc(Cl)c1Cl	inactive	–
Clc1ccccc1	inactive	–
Cc1cc(-c2ccc(N)c(C)c2)ccc1N	inactive	–
c1ccc(N2CC[C@@]3(CCCNC3)C2)nc1	inactive	–
ClCCBr	inactive	–
ClC(Cl)=C(Cl)C(Cl)=C(Cl)Cl	inactive	–
Nc1ccc([N+](=O)[O-])cc1	inactive	–
CC(C)(C)C(O)(CCc1ccc(Cl)cc1)Cn1cncn1 (stereo not given)	inactive	–
Nc1ccc(Cc2ccc(N)c(Cl)c2)cc1Cl	inactive	–
O=C1C2(Cl)C3(Cl)C4(Cl)C(Cl)(Cl)C5(Cl)C3(Cl)C1(Cl)C5(Cl)C24Cl (stereo not given)	inactive and 15.8 µM (active)	–
C=CC#N	inactive	–
CC(Cl)Cl	inactive	–
c1ccc(CN2CC[C@@]3(CCCNC3)C2)cc1	inactive	–
